# Assay results from the supplement of paper PMC11628255, “Interference of metal ions on the bioluminescent signal of firefly, Renilla, and NanoLuc luciferases in high-throughput screening assays” (Frontiers in Chemistry, 2024).
# ± gives the standard deviation of the averaged measurements.
# System: firefly luciferase (FLuc)
# Test: residual bioluminescent signal relative to negative control without GSH; higher = less interference (more residual luciferase signal)
# Conditions: screening conditions buffer
# Protocol: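 Selected metal salts at 3-4 concentrations tested on purified FLuc, NLuc or RLuc in screening buffer with 0, 0.2 or 2 mM glutathione added; 10 min enzyme pre-incubation at RT, luminescence 10 min after substrate. Signal normalised to negative control without GSH (% N_VALUE); triplicate wells.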
# [1] = metal salt concentration 1 mM, glutathione 0 mM
# [2] = metal salt concentration 1 mM, glutathione 0.2 mM
# [3] = metal salt concentration 1 mM, glutathione 2 mM
Compound,"residual bioluminescent signal (metal salt concentration 0.0001 mM, glutathione 0 mM)","residual bioluminescent signal (metal salt concentration 0.0001 mM, glutathione 0.2 mM)","residual bioluminescent signal (metal salt concentration 0.0001 mM, glutathione 2 mM)","residual bioluminescent signal (metal salt concentration 0.0047 mM, glutathione 0 mM)","residual bioluminescent signal (metal salt concentration 0.0047 mM, glutathione 0.2 mM)","residual bioluminescent signal (metal salt concentration 0.0047 mM, glutathione 2 mM)","residual bioluminescent signal (metal salt concentration 0.02 mM, glutathione 0 mM)","residual bioluminescent signal (metal salt concentration 0.02 mM, glutathione 0.2 mM)","residual bioluminescent signal (metal salt concentration 0.02 mM, glutathione 2 mM)",residual bioluminescent signal [1],residual bioluminescent signal [2],residual bioluminescent signal [3],"residual bioluminescent signal (metal salt concentration 0.2 mM, glutathione 0 mM)","residual bioluminescent signal (metal salt concentration 0.2 mM, glutathione 0.2 mM)","residual bioluminescent signal (metal salt concentration 0.2 mM, glutathione 2 mM)","residual bioluminescent signal (metal salt concentration 0.26 mM, glutathione 0 mM)","residual bioluminescent signal (metal salt concentration 0.26 mM, glutathione 0.2 mM)","residual bioluminescent signal (metal salt concentration 0.26 mM, glutathione 2 mM)"
[Cl][Fe]([Cl])[Cl] [iron(III) chloride],89.7 ± 5%,66.3 ± 5.5%,0.338 ± 0.22%,51.2 ± 3.8%,36.4 ± 2.5%,0.483 ± 0.17%,1.11 ± 0.084%,0.87 ± 0.14%,0.725 ± 0.43%,1.06 ± 0.36%,0.628 ± 0.47%,0.29 ± 0.14%,,,,,,
[Cl][Fe][Cl] [iron(II) chloride],,,,,,,,,,0.58 ± 0.29%,0.556 ± 0.31%,0.531 ± 0.22%,98.6 ± 7.2%,85.2 ± 7.9%,0.483 ± 0.3%,2.17 ± 0.52%,0.87 ± 0.25%,0.387 ± 0.3%
